PubChem BioAssay AID588499 (NMMLSC, 2011)
In all, about 360,000 compounds went through this assay and about 610 (0.17%) were called active. Not shown: some 2% with an inconclusive outcome. This excerpt belongs to a sample that is enriched for actives. Unmarked numbers belong to inactive results. No stated cut-off is given here; in the data, active means inhibition above about 30%; inconclusive means no clear call, values can overlap the other calls; inactive means below that.

System: Botulinum neurotoxin type A light chain protease (Clostridium botulinum A str. ATCC 3502)
Assay: blockers of BoNT/A LC substrate cleavage – biochemical, flow cytometry, MLPCN library, primary screen (AID 588499); further: plate controls were buffer without enzyme for full effect and enzyme alone for no effect
Settings: multiplex microsphere protease substrate cleavage, at 10 µM, stronger effect = higher value

Row | Structure (SMILES) | inhibition
1 | Cc1ccc(NC(=O)COc2ccc(-n3ccnc3)cc2)cc1Cl | -0.5%
2 | COc1ccc(C2CC(c3cccs3)=NN2C(=O)CSc2nnc(N)s2)cc1OC (stereo not drawn) | 0.2%
3 | CN(C(=O)CCn1c(=S)oc2ccccc21)C1CCCCC1 | 0.7%
4 | Cc1cc(C(C)(C)C)oc1C(=O)N(CC(=O)NC1CCCC1)Cc1ccc(Cl)cc1 | -0.3%
5 | CCOC(=O)N(C)c1c(CC)nc2c(OCc3ccccc3C(=O)OC)cccn12 | -0.1%
6 | COc1ccc(C(=O)c2c(C)c(CCC#N)n3ccccc23)c(OC)c1 | 0.8%
7 | Cc1cccc(-n2c(SCC(N)=O)nc3c(c2=O)C2(CCCCC2)Cc2ccccc2-3)c1 | -0.1%
8 | Cc1ccc2[nH]c(C(=O)O)c(NC(=O)c3ccccc3[N+](=O)[O-])c2c1 | 0.9%
9 | CC(=O)Nc1cccc(Nc2ccc(C#N)cc2)c1 | 0%
10 | Cc1ccc(SCC(=O)NNC(=O)c2ccc(S(C)(=O)=O)cc2)cc1 | 0.3%
11 | Cc1[nH]c2ccccc2c1/C=N/NC(=O)CNC(=O)c1ccc2c(c1)OCO2 | 0.6%
12 | NS(=O)(=O)c1ccc(-c2ccc(/C=C3\SC(=O)NC3=O)o2)cc1 | 0.3%
13 | COc1cccc(-c2cc3nc4c(c(N5CCC6(CC5)OCCO6)n3n2)CCCC4)c1 | 0.1%
14 | Cc1noc(C)c1NC(=O)Nc1cccc2c1O[C@H](CN(C)S(=O)(=O)c1c(C)noc1C)[C@@H](C)CN([C@H](C)CO)C2=O | -0.8%
15 | Cc1nc(-c2ccc(F)cc2)c(CC(=O)Nc2cccc(S(=O)(=O)N3CCOCC3)c2)s1 | 1.2%
16 | CCN(CC)C(=O)C(C)N1c2cccc3cccc(c23)S1(=O)=O (stereo not drawn) | 0.5%
17 | CCCCN(C(=O)COc1ccc(NC(C)=O)cc1)C1CCS(=O)(=O)C1 (stereo not drawn) | 1.1%
18 | CC(C)C[C@@H](COCc1ccc(Cl)cc1)N1CCN(C(=O)c2ccc(Cl)cc2Cl)CCC1=O | -0.6%
19 | Cc1ccc(C(=O)O)cc1-c1ccc(/C=C2\SC(=O)N(CC(=O)Nc3ccc4c(c3)OCO4)C2=O)o1 | 0.8%
20 | CN(C(=O)CSc1nnc(-c2n[nH]c3ccccc23)o1)c1ccccc1 | 0.1%
21 | CCc1oc(-c2ccc(OC)cc2)c(C(=O)OCCCCCO)c1C(C)OCCO (stereo not drawn) | 0.8%
22 | Cc1onc(-c2c(F)cccc2Cl)c1C(=O)OCC(=O)N1C(C)CCCC1C (stereo not drawn) | 0.1%

Row | Structure (SMILES) | inhibition
23 | CCCCN1C(=O)C(CC(=O)NCc2cccs2)CC(C(=O)N2CCCCCC2)=C1C (stereo not drawn) | 0%
24 | CCCn1c(=NC(C)=O)c(C(=O)OCC)cc2c(=O)n3ccccc3nc21 | 0.6%
25 | COc1ccc(CCNC2=C(Cl)C(=O)N(Cc3ccccc3)C2=O)cc1OC | -0.2%
26 | O=[N+]([O-])c1ccc(NS(=O)(=O)c2ccccc2)c(Cl)c1 | -0.4%
27 | CN1CC(c2ccccc2)C2(COc3ccccc3C2=O)C12C(=O)Nc1ccccc12 (stereo not drawn) | -0.4%
28 | CCCOc1cccc(C(=O)Nc2ccccc2C(=O)N2CCN(C)CC2)c1 | -2.3%
29 | COc1ccc(NC(=O)NN2CCN(C)CC2)c(OC)c1 | -3.1%
30 | CC1CCCCC12NC(=O)N(CC(=O)Nc1ccc(S(=O)(=O)Nc3ncccn3)cc1)C2=O (stereo not drawn) | -0.7%
31 | COc1ccc(/C=C/C(=O)c2c(O)cc(OC)cc2OC)cc1 | -0.9%
32 | Cc1ccc2cc(CCNC(=O)c3c(-c4ccccc4Cl)noc3C)c(=O)[nH]c2c1 | -0.3%
33 | CCC(Cc1ccccc1)NC(=O)C1CCCCC1 (stereo not drawn) | 0.2%
34 | Cc1ccccc1S(=O)(=O)NC(=O)C1(C)CCN1C(=O)C1(c2ccc(Cl)cc2)CC1 (stereo not drawn) | -0.5%
35 | Cc1c(Cl)cccc1NC(=S)NCc1ccc2c(c1)OCO2 | -1.1%
36 | O=C(OCC(=O)c1c[nH]c2ccccc12)c1cccc(O)c1 | 0.8%
37 | O=S1(=O)CC(N2CCSCC2)CN1Cc1cn(Cc2cccc(Cl)c2)nn1 (stereo not drawn) | 0.5%
38 | COc1ccc(C(NC(=O)C2CCN(CCCc3ccccc3)CC2)c2cccs2)cc1 (stereo not drawn) | -0.5%
39 | Cc1cc2cc(CNC(=O)c3ccc(S(=O)(=O)N4CCOCC4)cc3)ccc2[nH]1 | 71.1% (active)
40 | CCOCC(=O)NCc1ccc2c(c1)cc(C)n2C | 6%
41 | COC1=NC2=NCCN2C(OC)=N1 | -0.5%
42 | NC(CSC12CC3CC(CC(C3)C1)C2)C(=O)O (stereo not drawn) | 1.6%
43 | COc1ccc(C(c2nnnn2Cc2cccs2)N2CCN(c3ccccc3)CC2)cc1OC (stereo not drawn) | -0.3%
44 | Cc1nn(-c2ccc(F)cc2)c(Cl)c1/C=C(/CCC(=O)O)c1nc2ccccc2s1 | -0.5%

Row | Structure (SMILES) | inhibition
45 | O=C(O)C(c1ccccc1)N1C(=O)/C(=C\c2ccc(-c3cccc(Cl)c3)o2)SC1=S (stereo not drawn) | 39.3% (active)
46 | COc1cc(/C=C2/SC(=S)N(Cc3ccccc3)C2=O)cc(OC)c1O | 39.9% (active)
47 | Cc1ccc(CCn2c3c(c4ccccc42)CN(C)CC3)cn1 | 1.5%
48 | COc1ccc(NC(=O)N2CCCC(C(=O)Nc3ccccc3OC)C2)cc1 (stereo not drawn) | -1.6%
49 | CCCCNC(=O)C[C@@H]1C[C@@]2(C(=O)OCC)CCC=C2N(Cc2ccco2)C1=O | 0.2%
50 | CCOc1ncccc1C(=O)OCC(=O)NC1CC1 | -0.4%
51 | CCOC(=O)c1ccn(-c2nc(-c3ccco3)cc(C(F)(F)F)n2)n1 | 0.1%
52 | Cc1cccc2cc3c(N)c(C(=O)N4CCCc5ccccc54)sc3nc12 | 54.5% (active)
53 | COc1ccc(C(=O)NC(=S)N2CCNC(=O)C2CC(=O)OC(C)C)cc1 (stereo not drawn) | -0.1%
54 | CCOc1ccc2ccccc2c1/C=N/NC(=O)c1c(C)cc(C)[nH]c1=O | 0.8%
55 | COc1ccc(-c2[nH][nH]c(=O)c2NC(=O)c2ccc([N+](=O)[O-])cc2)cc1 | 0.1%
56 | Oc1cccc(CCc2ccccn2)c1 | -0.4%
57 | CCOc1ncccc1C(=O)OCC(=O)c1c[nH]c2ccccc12 | 36.8% (active)
58 | O=C(Nc1ccc2cn[nH]c2c1)c1ccc(S(=O)(=O)N2CCOCC2)cc1 | -1.3%
59 | CN(CC(=O)Nc1c(Cl)cccc1Cl)C(=O)c1ccncc1 | -3.2%
60 | CCOC(=O)C1CCN(C(=O)Cc2c(C(=O)O)[nH]c3ccccc23)CC1 | -4.4%
61 | Cc1cccc(N(CC(=O)Nc2ccc(-c3nc4ccc(C)cc4s3)cc2)S(C)(=O)=O)c1 | -0.9%
62 | COC(=O)c1ccc(CN2CCCC(C(=O)Nc3cccc(-n4cnnn4)c3)C2)cc1 (stereo not drawn) | -3.3%
63 | COc1ccc(C(=O)NC(Cc2ccc(OC(=O)c3ccc(OC)cc3)cc2)C(=O)O)cc1 (stereo not drawn) | 0.4%
64 | Cc1csc(Nc2ccc(Cl)cc2)[n+]1-c1ccc(Cl)cc1 | -2%
65 | CCOc1ccc(C(C)=O)cc1COC(=O)CNC(=O)c1cccs1 | -0.9%
66 | CC(=NNC(=S)N1CCCCCC1)c1ccccn1 | 32.5% (active)

Row | Structure (SMILES) | inhibition
67 | COc1ccc(CCNC(=S)N2CCN(S(=O)(=O)c3ccc(F)cc3)CC2)cc1 | 0.6%
68 | O=C(NCc1ccco1)C(=O)c1cn(CC(=O)N2CCCCCC2)c2ccccc12 | 10.2%
69 | COc1ccc([C@H]2N[C@]3(CCCN(Cc4ccco4)C3=O)[C@H]3C(=O)N(C)C(=O)[C@@H]23)cc1 | -0.4%
70 | Cc1ccc(C(=O)N2CCCc3ccccc32)c(Cl)c1 | -0.5%
71 | Cc1cc(Br)ccc1NC(=O)CCCOc1cc(=O)n(C)c2ccccc12 | 0%
72 | O=c1[nH]snc1-c1c(Cl)cccc1Cl | -0.7%
73 | CCCCCCN1CCN(C2CN(Cc3cn(CCCCCC)nn3)S(=O)(=O)C2)CC1 (stereo not drawn) | -0.3%
74 | Cn1c(NN)nc2sc3c(c2c1=O)CCC3 | -1.4%
75 | O=C1CSC(c2cccc(F)c2)N1c1ccccc1F (stereo not drawn) | -0.9%
76 | O=C(Cn1cnc2c(OCc3ccccc3)ncnc21)NCc1nc2ccccc2[nH]1 | -0.1%
77 | CN(C(=O)COC(=O)c1cc(=O)[nH]c2ccccc12)C1CCCCC1 | 2.1%
78 | COc1ccc(C2OC(CCc3ccccc3)Cc3[nH]c(=S)[nH]c(=O)c32)cc1 (stereo not drawn) | 0.5%
79 | CC1=CC(=C(C#N)c2nc3ccccc3s2)C=C(C)N1c1ccc(F)cc1F | 48.3% (active)
80 | O=C(COC(=O)CC1CC2CCC1C2)NC(=O)NC1CCCC1 (stereo not drawn) | 0.7%
81 | CCc1nc2c(OCCOc3ccccc3)cccn2c1N(C)C(=O)c1ccccc1F | -0.2%
82 | Nc1nonc1-n1nnc(C(=O)N/N=C/c2cc(Br)ccc2O)c1CSC1=NCCS1 | 0.6%
83 | Cc1nc(C(F)(F)F)ccc1C(=O)N1CCC1(C)C(=O)NS(=O)(=O)c1ccccc1 (stereo not drawn) | -0.7%
84 | O=C(CN1C(=O)c2ccc([N+](=O)[O-])cc2C1=O)Nc1nnc(C2CC2)s1 | -0.6%
85 | CC(C)CN(C(=O)CN1CCN(S(=O)(=O)c2ccccc2)CC1)c1c(N)n(CC(C)C)c(=O)[nH]c1=O | -2.5%
86 | Cc1ccc(-c2nc(-c3cccnc3)sc2CC(=O)Nc2ccc(C)c(Cl)c2)cc1 | 51.4% (active)
87 | CCSc1nc2sc3c(c2c(=O)n1-c1ccc(C)cc1)CCN(C)C3 | 9.9%
88 | O=C(c1c(Cl)nc2sccn12)N1CCCc2ccccc21 | 0%
